Hits are enriched below; roughly 4.2% of the tested compounds scored in any of these assays.
tim23-1 inh: tim23-1 yeast growth inhibition; hit rate 1.3% among 330,000; inhibition, % at 20 µM; AID 463212; S. cerevisiae tim23-1 growth, BacTiter-Glo luminescence, 24 h;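 active = growth inhibition of the mutant yeast at or above 50%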;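 also: temperature-sensitive mutant grown at 25 °C; plate controls were DMSO-treated mutant yeast for no effect and medium wells lacking yeast for full effect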
V-ATPase pHluor: yeast V-ATPase proton transport regulation by pHLuorin; S. cerevisiae, pHLuorin cytosolic pH fluorescence; response, % at 10 µM; hit rate 0.37% among 350,000; in the data active = response mostly above about 7.3%, no sharp cut-off; inactive = mostly below about 5.4%; also: actives read high
NLRP3 yeast inh: blocks the NALP3 inflammasome reconstituted in yeast. Yeast reconstituted NLRP3/ASC/caspase-1, beta-gal luminescence, 24 h. inhibition, % at 10 µM. hit rate 0.39% among 330,000;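 active = inhibition of 50% or more; inactive = inhibition below 50%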;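 also: plate controls were induced DMSO wells for no effect and uninduced yeast grown without galactose for full effect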
TIM10 inh: inhibits growth of TIM10 yeast strain; hit rate 1.4% among 330,000; inhibition, % at 10 µM; S. cerevisiae TIM10 strain growth, BacTiter-Glo luminescence, 24 h;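 active = inhibition of 40% or more at the single tested concentration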;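 also: wild-type TIM10 isogenic control strain grown at permissive 25 °C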
NALP1 yeast inh: blocks the NALP1 inflammasome reconstituted in yeast. S. cerevisiae NALP1/ASC/caspase-1 growth, X-gal OD620, 72 h. inhibition, % at 10 µM. hit rate 0.61% among 280,000; in the data active = inhibition mostly above about 24%, no sharp cut-off; inactive = mostly below about 32%
tim10-1 inh: growth inhibitors of tim10-1 mutant yeast. S. cerevisiae tim10-1 ts strain growth, BacTiter-Glo, 24 h. inhibition, % at 20 µM. hit rate 2.2% among 330,000. AID 463190;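 active = inhibition of at least 40%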;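 also: mutant grown at 25 °C; 0% = DMSO wells with yeast and 100% = wells holding no yeast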
tim10-1 conf: confirmation of tim10-1 mutant yeast growth inhibitors. shares compounds with tim10-1 inh. S. cerevisiae tim10-1 ts strain growth, BacTiter-Glo, 24 h. inhibition, % at 20 µM. hit rate 56% among 7,400;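 active = inhibition of yeast growth at or above a set limit in either of two repeat tests at 20 µM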;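 also: tim10-1 mutant grown at permissive 25 °C to find synthetic lethal compounds; 0% = DMSO yeast wells and 100% = medium wells without yeast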
tim10 confirm: TIM10 yeast growth inhibition, confirmed. shares compounds with TIM10 inh. S. cerevisiae tim10 strain growth, BacTiter-Glo luminescence, 24 h. inhibition, % at 10 µM. hit rate 63% among 4,600. AID 463215;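 active = inhibition of yeast growth at or above a set limit in either of two replicates at 10 µM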;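 also: this counterscreen used the strain with wild-type TIM10; 0% = yeast with DMSO and 100% = medium wells lacking yeast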
Starred values were filed as active, the others as inactive; nt = no result shown.

SMILES	tim23-1 inh	V-ATPase pHluor	NLRP3 yeast inh	TIM10 inh	NALP1 yeast inh	tim10-1 inh	tim10-1 conf	tim10 confirm
COc1ccc(C2/C=C\CN(C(=O)c3ccc(C)cc3)CC(=O)N2Cc2ccc(F)cc2)cc1 (centres undefined)	8.2	0.8	14.3	12.7	1.6	40.2*	20.6	nt
COc1ccc(NC(=O)C2CCCN(c3ncccn3)C2)cc1 (centres undefined)	-4.2	7.5	22.1	-2.2	-20.8	-7.3	nt	nt
Cc1cc2c3c(c1)C(C)CC(C)(C)N3C(=O)C2=C(C#N)C#N (centres undefined)	-44.2	2.8	13.6	58.7*	nt	57.4*	46.1*	49.4*
O=C(Cn1c(=O)oc2cc(S(=O)(=O)N3CCc4ccccc43)ccc21)NC1CCCC1	8.7	-7.4	-0.4	1.6	16.4	-9.6	nt	nt
O=C(c1ccco1)N1CCN(C(=O)c2cc3sccc3n2Cc2ccccc2)CC1	47.0	2.9	-0.9	43.2*	8.0	41.8*	42.8*	33.7*
CC(=O)Nc1ccc(S(=O)(=O)NNC(=O)COc2cccc(C)c2)cc1	-7.4	-1.9	25.7	-6.5	-3.9	-5.7	nt	nt
Cc1ccc(N=Cc2c(O)n(C)c(=O)n(C)c2=O)nc1	24.7	1.2	8.2	43.1*	14.7	40.4*	17.0	33.5*
O=[N+]([O-])c1cccc(-c2ccc(/C=N/NC(=S)Nc3cccc(F)c3)o2)c1	47.4	4.2	22.7	57.5*	nt	51.6*	46.2*	59.5*
CC(C)c1ccccc1NC(=S)NN(Cc1ccccc1)c1ccccc1	33.7	1.1	4.0	51.9*	0.1	45.6*	32.1*	28.6*
O=C(CCC1CCCCC1)NCCN1CCOCC1	4.3	0.0	12.4	-1.6	4.7	-7.7	nt	nt
O=C(CSc1nc2c(cnn2-c2ccccc2)c(=O)[nH]1)N1N=C(c2cccs2)CC1c1ccc(F)cc1 (centres undefined)	-6.0	-4.3	6.2	-51.4	27.5	0.4	nt	nt
CC(C)(C)c1cc(C(=O)N/N=C/c2ccc(F)cc2)n(-c2ccccc2)n1	45.6	0.3	0.9	44.6*	44.9	50.8*	34.2*	23.9
COc1ccc(C(C)(C)C)cc1NC(=O)COC(=O)c1ccc([N+](=O)[O-])o1	-83.7	-0.2	10.3	40.0	5.3	53.4*	3.2	91.6*
O=C(Nc1ccc(-c2nc3ccc(NC(=O)c4cccs4)cc3[nH]2)cc1)c1cccs1	-18.2	-25.0	-1.1	-25.6	38.4	-32.4	nt	nt
O=C(c1ccc([N+](=O)[O-])s1)N1CCN(c2ccccn2)CC1	45.8	3.1	4.4	43.9*	-5.8	49.2*	47.8*	43.5*
CCN1CCN(C(=O)CN(CCc2ccccc2)S(C)(=O)=O)CC1	9.9	-1.7	5.7	12.9	-3.6	11.3	nt	nt
C=CCC1c2cccc(C(=O)O)c2C(=O)N1c1cccc(C)c1 (centres undefined)	32.2	0.3	20.3	16.4	7.0	33.9	nt	nt
COc1cccc(-c2noc(C3CCCN(C(=O)Cc4ccccc4)C3)n2)c1 (centres undefined)	38.9	-0.4	-66.2	40.8*	15.2	40.0*	35.5*	24.0
COc1cccc(CNCc2ccc(OC)cc2OC)c1	-9.6	3.0	14.7	0.8	-4.7	-2.7	nt	nt
N/C(=N\OC(=O)CC1CCCCC1)c1cccc([N+](=O)[O-])c1	38.4	2.6	5.9	46.0*	32.6	56.0*	65.4*	36.4*
Cc1cc(C)nc(N(C#N)Cc2cccc3ccccc23)n1	31.9	-1.4	14.1	5.9	-5.3	48.0*	34.6*	nt
O=C(CCC1CCCC1)Nc1cccn(Cc2ccccc2Br)c1=O	28.7	-4.0	8.8	26.9	nt	-4.5	nt	nt
CC(c1ccco1)N(C(=O)C12CC3CC(CC(C3)C1)C2)c1ccccn1 (centres undefined)	43.6	0.8	-0.5	46.3*	30.1	43.1*	36.0*	-23.6
COc1ccc(CN2[C@@H](CC(C)=O)c3ccc(/C=C/C(C)=O)cc3S2(=O)=O)cc1	48.4	-0.1	9.8	55.0*	nt	54.9*	51.3*	54.7*
Cc1nn(CCC(N)=S)c2nc(-c3cccs3)cc(C(F)(F)F)c12	31.6	2.1	22.1	54.5*	23.9	44.0*	40.8*	41.2*
SMILES	tim23-1 inh	V-ATPase pHluor	NLRP3 yeast inh	TIM10 inh	NALP1 yeast inh	tim10-1 inh	tim10-1 conf	tim10 confirm
Cc1ccc(Nc2cc(C)nc(-c3ccccc3O)n2)cc1	40.3	-0.2	8.5	52.9*	-1.5	58.5*	58.5*	47.6*
CCn1c(=O)c(C(=O)NCCCc2ccccc2)c(O)c2ccccc21	-0.1	-0.3	14.6	-14.7	-2.3	-36.0	nt	nt
Cc1nc2ccccc2n1/N=C/c1ccc([N+](=O)[O-])o1	27.4	6.4	3.6	78.1*	nt	73.6*	71.7*	88.4*
N#Cc1cn(-c2ccccc2)nc1-c1ccc2c(c1)OCCO2	1.5	5.4	5.0	6.7	-12.0	16.4	nt	nt
COc1ccc(CCNC(=O)c2c([S-])n(-c3ccc(C)cc3)c3cccc[n+]23)cc1	38.5	5.0	8.8	16.5	nt	22.5	nt	nt
O=C(NCCC1=CCCCC1)C1CCCN(S(=O)(=O)c2cccnc2)C1 (centres undefined)	8.9	-1.8	3.0	0.4	11.5	-1.1	nt	nt
Cn1c(N)c(C(=O)COC(=O)/C=C/c2cccc(Br)c2)c(=O)n(C)c1=O	-13.4	0.7	13.1	-8.7	nt	-10.1	nt	nt
COc1cccc(NC(=O)c2ccccc2C(F)(F)F)c1	4.6	-1.4	3.6	-9.9	4.5	-3.1	nt	nt
CCCc1[nH]nc2c1C(c1cn[nH]c1-c1ccc(F)cc1)C(C#N)=C(N)O2 (centres undefined)	44.1	-1.4	-11.0	40.8*	2.1	43.8*	47.7*	33.8*
O=C1Nc2ccccc2C1c1ncc(C(F)(F)F)cc1Cl (centres undefined)	18.8	-1.1	-2.3	-10.8	17.4	23.3	nt	nt
CC(C)(C)c1cnnn1-c1ccc(NC(=O)c2ccc(Br)o2)cc1	37.2	2.2	7.9	46.5*	7.0	47.3*	42.5*	39.3*
Cc1ccccc1OCC(=O)O/N=C(\N)Cc1cccs1	26.2	-2.1	23.9	33.0	14.6	33.6	nt	nt
CCCCCC(=O)Nc1ccc(Cl)cn1	7.1	-0.5	8.3	-8.1	20.6	-8.1	nt	nt
N/C(Cc1ccc(Cl)cc1Cl)=N\OC(=O)Cc1cccs1	28.3	2.8	11.4	49.0*	-4.8	47.5*	38.5*	8.0
O=C(NN=C1c2ccccc2-c2ccccc21)c1ccccn1	20.4	-0.6	15.2	48.0*	14.7	41.0*	25.4	38.8*
Cc1ccc(-n2nc(C)c(Sc3ccccc3[N+](=O)[O-])c2N)cc1	48.2	-1.6	18.7	43.8*	35.4	43.9*	34.5*	33.0*
Cn1c(CNC(=O)CNC(=O)c2ccc(C(C)(C)C)cc2)cc(=O)n(C)c1=O	13.2	-1.0	12.3	-6.5	8.1	12.7	nt	nt
